PubChem BioAssay
Unmarked numbers belong to inactive results. The source made the active and inactive calls. Cut-off read from the data, not from the text of the source, unless noted: active = inhibition above about 36%; inactive = the rest.

Columns and labels:
[1] = target: Nuclear receptor coactivator 3 (Homo sapiens) (UniProt Q9Y6Q9); experiment: NCOA3 GAL4-fusion reporter inhibition – cell-based, luminescence, quadruplicate, confirmation (AID 588792;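 active = mean inhibition over 43.08%, the solvent-only control mean plus 3 SD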;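 note: 0% = DMSO treated cells and 100% = gossypol at 36 µM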); conditions: HEK293 GAL4-SRC3 luciferase reporter, at 3.6 µM, hits give high values
Sequence of Nuclear receptor coactivator 3 (Homo sapiens) (Q9Y6Q9 whole entry, looked up, the tested form may be a part): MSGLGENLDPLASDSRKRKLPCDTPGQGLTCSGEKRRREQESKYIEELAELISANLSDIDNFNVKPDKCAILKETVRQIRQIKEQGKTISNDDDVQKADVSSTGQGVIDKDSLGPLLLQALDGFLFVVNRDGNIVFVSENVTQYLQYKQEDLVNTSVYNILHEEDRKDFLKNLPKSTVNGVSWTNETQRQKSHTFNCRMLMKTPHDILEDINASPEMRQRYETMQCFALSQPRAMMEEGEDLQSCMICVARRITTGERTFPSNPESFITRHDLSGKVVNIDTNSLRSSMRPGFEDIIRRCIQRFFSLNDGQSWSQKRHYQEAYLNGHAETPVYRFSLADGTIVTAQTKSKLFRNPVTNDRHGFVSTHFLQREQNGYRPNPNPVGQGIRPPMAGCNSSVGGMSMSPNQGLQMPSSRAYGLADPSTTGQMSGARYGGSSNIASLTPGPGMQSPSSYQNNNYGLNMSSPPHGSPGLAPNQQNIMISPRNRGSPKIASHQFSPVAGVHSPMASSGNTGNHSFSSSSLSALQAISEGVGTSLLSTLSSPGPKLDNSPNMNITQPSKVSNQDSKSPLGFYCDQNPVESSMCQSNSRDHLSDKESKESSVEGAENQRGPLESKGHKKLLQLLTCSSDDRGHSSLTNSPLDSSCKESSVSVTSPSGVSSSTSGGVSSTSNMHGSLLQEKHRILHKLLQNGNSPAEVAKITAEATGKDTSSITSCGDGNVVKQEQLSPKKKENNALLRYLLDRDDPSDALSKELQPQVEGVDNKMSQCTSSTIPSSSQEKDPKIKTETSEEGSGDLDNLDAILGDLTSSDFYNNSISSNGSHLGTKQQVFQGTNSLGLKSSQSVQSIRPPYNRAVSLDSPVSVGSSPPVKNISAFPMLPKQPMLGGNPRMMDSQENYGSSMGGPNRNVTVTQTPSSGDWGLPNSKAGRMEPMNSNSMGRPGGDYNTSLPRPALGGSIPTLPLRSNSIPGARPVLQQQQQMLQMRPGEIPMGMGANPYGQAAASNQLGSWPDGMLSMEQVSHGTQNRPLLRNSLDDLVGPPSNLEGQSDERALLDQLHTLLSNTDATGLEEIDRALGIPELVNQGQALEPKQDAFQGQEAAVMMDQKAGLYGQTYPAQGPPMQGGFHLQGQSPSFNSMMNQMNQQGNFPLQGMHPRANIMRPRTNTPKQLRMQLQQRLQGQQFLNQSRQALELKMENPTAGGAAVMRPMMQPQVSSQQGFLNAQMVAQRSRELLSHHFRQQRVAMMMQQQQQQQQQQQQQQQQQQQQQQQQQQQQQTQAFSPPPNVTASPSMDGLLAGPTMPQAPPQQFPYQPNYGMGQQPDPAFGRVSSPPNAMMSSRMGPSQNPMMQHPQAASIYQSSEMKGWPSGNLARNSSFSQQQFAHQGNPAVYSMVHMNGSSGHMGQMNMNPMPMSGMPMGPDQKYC

[2] = test system: transactivating tegument protein VP16 (Human herpesvirus 1), Gal4-VP16 luciferase reporter; experiment: repression of VP16-driven luciferase reporter – cell-based, luminescence, high throughput, counter-screen for SRC3 inhibitor project (AID 588794; in the data active = inhibition above about 30%); conditions: mammalian cells, at 3.6 µM, hits give high values
[3] = target: Nuclear receptor coactivator 1 (Homo sapiens) (UniProt Q15788); experiment: NCOA1 GAL4-fusion reporter inhibition – cell-based, luminescence, quadruplicate, confirmation (AID 588820;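 active = mean inhibition above 46.68%, the untreated control wells mean plus 3 SD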;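 note: 0% = DMSO wells and 100% = gossypol 36 µM treated wells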); conditions: HEK293 GAL4-SRC1 luciferase reporter, at 3.6 µM, hits give high values
Sequence of Nuclear receptor coactivator 1 (Homo sapiens) (Q15788 whole entry, looked up, the tested form may be a part): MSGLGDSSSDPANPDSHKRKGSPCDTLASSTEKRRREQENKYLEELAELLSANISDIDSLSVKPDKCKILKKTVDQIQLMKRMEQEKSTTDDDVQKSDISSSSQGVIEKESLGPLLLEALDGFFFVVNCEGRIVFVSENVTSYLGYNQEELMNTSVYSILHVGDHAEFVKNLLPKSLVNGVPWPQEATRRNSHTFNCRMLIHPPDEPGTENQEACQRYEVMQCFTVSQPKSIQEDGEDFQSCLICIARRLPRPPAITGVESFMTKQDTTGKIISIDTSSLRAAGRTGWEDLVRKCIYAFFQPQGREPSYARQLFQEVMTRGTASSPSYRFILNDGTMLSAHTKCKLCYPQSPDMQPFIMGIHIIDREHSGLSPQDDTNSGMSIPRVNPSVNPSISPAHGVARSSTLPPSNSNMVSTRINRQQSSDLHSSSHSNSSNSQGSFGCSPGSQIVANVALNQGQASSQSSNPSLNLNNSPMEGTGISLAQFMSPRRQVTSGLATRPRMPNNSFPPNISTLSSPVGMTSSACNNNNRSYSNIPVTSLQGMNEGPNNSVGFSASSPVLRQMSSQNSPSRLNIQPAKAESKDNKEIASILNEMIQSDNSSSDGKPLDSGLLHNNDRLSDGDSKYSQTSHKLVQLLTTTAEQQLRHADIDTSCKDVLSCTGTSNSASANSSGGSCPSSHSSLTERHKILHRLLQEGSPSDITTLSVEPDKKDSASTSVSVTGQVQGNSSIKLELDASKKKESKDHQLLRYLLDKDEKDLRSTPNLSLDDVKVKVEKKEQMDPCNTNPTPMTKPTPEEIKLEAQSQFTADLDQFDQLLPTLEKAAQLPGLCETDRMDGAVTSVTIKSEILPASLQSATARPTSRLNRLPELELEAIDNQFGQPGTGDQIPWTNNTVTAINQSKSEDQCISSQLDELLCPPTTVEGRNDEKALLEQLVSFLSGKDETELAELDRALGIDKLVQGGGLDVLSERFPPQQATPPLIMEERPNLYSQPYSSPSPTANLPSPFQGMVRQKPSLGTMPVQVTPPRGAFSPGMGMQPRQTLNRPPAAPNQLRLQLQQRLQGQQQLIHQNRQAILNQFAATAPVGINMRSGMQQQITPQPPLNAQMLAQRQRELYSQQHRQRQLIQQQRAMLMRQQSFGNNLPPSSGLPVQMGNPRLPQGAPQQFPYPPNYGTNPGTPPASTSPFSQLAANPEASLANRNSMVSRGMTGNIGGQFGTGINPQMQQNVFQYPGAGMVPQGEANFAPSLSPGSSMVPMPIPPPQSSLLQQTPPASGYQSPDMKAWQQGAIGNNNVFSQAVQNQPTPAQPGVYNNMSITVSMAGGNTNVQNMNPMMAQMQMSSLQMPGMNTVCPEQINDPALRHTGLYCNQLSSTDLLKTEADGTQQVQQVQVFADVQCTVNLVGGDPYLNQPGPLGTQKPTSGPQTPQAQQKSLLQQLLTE

[4] = repression of VP16-driven luciferase reporter – cell-based, luminescence, high throughput, counter-screen for SRC1 inhibitor project (AID 588824; in the data active = inhibition above about 25%); conditions: cell-based VP16 transactivation luciferase luminescence; at 3.6 µM; hits give high values
[5] = test system: transactivating tegument protein VP16 (Human herpesvirus 1); experiment: compounds suppressing VP16-driven luciferase signal – cell-based, luminescence, single concentration, counter-screen for SRC2 inhibitor project (AID 652007); conditions: cell-based VP16 transactivation luciferase reporter, at 8.9 µM, hits give high values
[6] = target: Nuclear receptor coactivator 2 (Homo sapiens) (UniProt Q15596); experiment: inhibition of GAL4-SRC2 driven luciferase expression – cell-based, luminescence, HEK293, triplicate, confirmation (AID 652008;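 active = mean inhibition above 46.5%, the solvent-only control mean plus 3 SD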;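 note: 0% = DMSO-treated cells and 100% = Gossypol at 36 µM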); conditions: HEK293 GAL4-SRC2 luciferase reporter, at 8.9 µM, hits give high values
Sequence of Nuclear receptor coactivator 2 (Homo sapiens) (Q15596 whole entry, looked up, the tested form may be a part): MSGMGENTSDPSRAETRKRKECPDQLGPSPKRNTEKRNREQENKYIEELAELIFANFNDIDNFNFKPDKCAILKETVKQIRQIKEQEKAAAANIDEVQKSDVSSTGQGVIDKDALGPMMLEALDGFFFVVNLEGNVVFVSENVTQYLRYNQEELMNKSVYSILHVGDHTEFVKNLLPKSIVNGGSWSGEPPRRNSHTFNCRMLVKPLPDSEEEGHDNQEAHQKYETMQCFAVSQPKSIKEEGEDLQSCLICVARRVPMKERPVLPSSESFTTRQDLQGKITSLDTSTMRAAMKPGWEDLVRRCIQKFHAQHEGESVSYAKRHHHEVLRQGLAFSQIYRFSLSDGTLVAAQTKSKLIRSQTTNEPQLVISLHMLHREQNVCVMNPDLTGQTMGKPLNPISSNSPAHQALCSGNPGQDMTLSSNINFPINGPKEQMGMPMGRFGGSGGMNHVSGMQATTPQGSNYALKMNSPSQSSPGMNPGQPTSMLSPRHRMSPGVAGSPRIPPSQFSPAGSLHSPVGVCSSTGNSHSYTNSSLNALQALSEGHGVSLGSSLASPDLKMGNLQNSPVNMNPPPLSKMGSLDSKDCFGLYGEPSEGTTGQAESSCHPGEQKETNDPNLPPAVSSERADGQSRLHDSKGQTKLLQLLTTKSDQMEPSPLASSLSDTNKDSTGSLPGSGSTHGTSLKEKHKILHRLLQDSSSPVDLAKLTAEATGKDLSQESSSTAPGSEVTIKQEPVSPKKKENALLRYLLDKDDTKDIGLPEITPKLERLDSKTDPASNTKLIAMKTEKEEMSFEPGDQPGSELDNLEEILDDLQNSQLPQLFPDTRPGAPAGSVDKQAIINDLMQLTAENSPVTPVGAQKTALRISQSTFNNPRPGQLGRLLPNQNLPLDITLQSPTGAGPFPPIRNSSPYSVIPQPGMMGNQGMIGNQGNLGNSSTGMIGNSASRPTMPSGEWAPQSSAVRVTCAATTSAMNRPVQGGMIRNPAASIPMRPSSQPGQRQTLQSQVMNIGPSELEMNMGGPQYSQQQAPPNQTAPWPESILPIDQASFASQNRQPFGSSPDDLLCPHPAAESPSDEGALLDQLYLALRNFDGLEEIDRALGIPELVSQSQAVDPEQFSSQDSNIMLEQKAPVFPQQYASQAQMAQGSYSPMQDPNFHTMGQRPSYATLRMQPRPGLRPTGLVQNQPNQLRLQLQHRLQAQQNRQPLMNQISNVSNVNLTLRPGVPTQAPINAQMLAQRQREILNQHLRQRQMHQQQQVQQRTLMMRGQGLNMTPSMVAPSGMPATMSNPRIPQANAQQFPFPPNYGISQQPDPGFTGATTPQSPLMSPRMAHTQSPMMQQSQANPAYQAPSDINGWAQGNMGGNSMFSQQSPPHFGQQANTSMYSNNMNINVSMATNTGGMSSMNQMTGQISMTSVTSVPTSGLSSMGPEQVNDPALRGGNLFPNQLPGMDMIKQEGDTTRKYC

SMILES	inhibition [1]	inhibition [2]	inhibition [3]	inhibition [4]	inhibition [5]	inhibition [6]
CC(C)(CO)CNc1ccn2nccc2n1	49.3% (active)	35.4% (active)	67.4% (active)	41% (active)	-7.15%	27.5%
Cc1csc(SCC(=O)c2cc(C)n(Cc3cccs3)c2C)n1	9.06%	-12.3%	-81.8%	-42.6%	-28.2%	31.4%
CC(=O)c1sc(NC(=O)C2(F)C(F)(F)C(F)(F)C(F)(F)C(F)(F)C2(F)F)nc1C	66.5% (active)	79% (active)	60.4% (active)	84.5% (active)	4.16%	23.9%
COc1ccc(/C=C2\CC/C(=C\c3ccc(OC)c(OC)c3)C2=O)cc1OC	30.9%	10.7%	16.2%	16.9%	41.5% (active)	77.9% (active)
CN(C)C=Nc1ncc2c3ccccc3n(CCN(C)C)c2c1C#N	48.6% (active)	29.9% (active)	48.9% (active)	33.2% (active)	-1.55%	9.25%
CCCC(=O)N1CCN(c2ccc(NC(=O)c3cc4ccccc4o3)cc2Cl)CC1	-3.22%	5.64%	-6.77%	6.71%	35.5% (active)	27.2%
COc1ccc(-c2cncnc2-c2ccc(OC)cc2O)cc1	58.9% (active)	36.3% (active)	57.1% (active)	35% (active)	14.3%	42.5%
CCc1cc(-c2[nH]ncc2-c2ccc3c(c2)OCO3)c(O)cc1O	59.9% (active)	34.5% (active)	27.7%	39.8% (active)	30.3%	18.2%
c1ccc(CCc2nn3c(-c4ccncc4)nnc3s2)cc1	68.4% (active)	47.2% (active)	57.3% (active)	41.1% (active)	1.28%	50.8% (active)
Clc1ccccc1C1=Nn2c(nnc2-c2ccncc2)SC1	78.3% (active)	52.6% (active)	73.9% (active)	55.2% (active)	7.16%	46%
COc1cccc(Nc2ncnc3ccc(Br)cc23)c1	43.5% (active)	31% (active)	51% (active)	30.9% (active)	-7.29%	34.5%
CCn1c(Oc2ccccc2C)nc2c1c(=O)n(C)c(=O)n2C	51.9% (active)	34.7% (active)	51.5% (active)	30.6% (active)	14.5%	40.9%
Cc1[nH]nc2ncc(C(=O)c3ccccc3O)cc12	73.3% (active)	43.9% (active)	68.7% (active)	48.9% (active)	-2.08%	50.4% (active)
COCCNc1nc(Oc2cncc(Cl)c2)c2sccc2n1	42.1%	29.7% (active)	44.3%	32.8% (active)	16.6%	45.5%
COc1ccc2[nH]c3c(c2c1)CC(C)NC3=O (stereo not given)	73% (active)	49.7% (active)	67.3% (active)	52.2% (active)	14.3%	41.6%
O=c1c2ccccc2cnn1-c1nc2ccccc2[nH]1	57.4% (active)	50.6% (active)	22.3%	41.9% (active)	76.6% (active)	84.9% (active)
COCCn1c(C)cc(C(=O)CSc2nnnn2C2CCCC2)c1C	-7.91%	-5.21%	-99.2%	-66.8%	-19.6%	51.9% (active)
Brc1ccc2ncnc(NCc3cccnc3)c2c1	70.6% (active)	44% (active)	55.9% (active)	42.8% (active)	-3.67%	39.8%
CCc1ccn2cc(-c3cc(-c4ccccc4)no3)nc2c1	2.16%	7.18%	-92.4%	-4.46%	36.5% (active)	61.6% (active)
Cn1nc(C(F)(F)F)c(C#N)c1N1CCN(c2ccc(F)cc2)CC1	36.7%	31.8% (active)	36.7%	25.1%	-6.8%	48.8% (active)
